From the supplement of paper PMC10849652
The full data set covers some 7,900 targets. This sample favours those with a hit. About 0.6% of all pairs of compound and target were hits. Unmarked numbers belong to inactive results.

What was measured:
Experiment in all cases: log2 fold change, soluble protein after heating vs DMSO (PISA); higher = thermal stabilisation; K562 cells, 10 uM, 30 min; active = over 0.2 and 3.5 SD of the protein, either way, in both replicates (recomputed)
IRAK-1-4 Inhibitor I = compound: C1COCCN1CCN2C3=CC=CC=C3N=C2NC(=O)C4=CC(=CC=C4)[N+](=O)[O-] [IRAK-1-4 Inhibitor I]
Method in brief: (§1)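 K562 cells at 2×10^6 cells/mL were exposed to 10 μM compound for 30 min, then aliquots were heated for 3 min across 48°C-58°C, pooled, and extracted in PBS containing 0.5% NP-40 at 4°C. The supernatant after 21,000xg for 90 min was taken as soluble protein and measured by TMTpro 16plex LC-MS/MS with channel sums equalised. Thermal stability is reported relative to control samples, with values from duplicates. Fold changes are given on a log2 scale.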

ibrutinib = compound: C=CC(=O)N1CCC[C@@H](n2nc(-c3ccc(Oc4ccccc4)cc3)c3c(N)ncnc32)C1 [ibrutinib]
Method in brief: as §1

[1] = compound: CC(=O)c1cnc2ccc(-c3cc(Cl)c(O)c(Cl)c3)nc2c1N[C@H]1CC[C@H](CN(C)C)CC1
Method in brief: as §1

ralimetinib = compound: CC(C)(C)Cn1c(N)nc2ccc(-c3[nH]c(C(C)(C)C)nc3-c3ccc(F)cc3)nc21 [ralimetinib]
Method in brief: as §1

[2] = compound: CC(C)(O)CC(=O)NCCn1ccc2ncnc(Nc3ccc(Oc4cccc(C(F)(F)F)c4)c(Cl)c3)c21
Method in brief: as §1

[3] = compound: CC(C)C1=C2N=C(C=C(N2N=C1)NCC3=CC=CC=C3)NCCCCCCN
Method in brief: as §1

[4] = compound: CC(C)C[C@@H](C=O)NC(=O)[C@H](CC(C)C)NC(=O)[C@H](CC(C)C)NC(=O)OCc1ccccc1
Method in brief: as §1

pinometostat = compound: CC(C)N(C[C@H]1O[C@@H](n2cnc3c(N)ncnc32)[C@H](O)[C@@H]1O)[C@H]1C[C@@H](CCc2nc3cc(C(C)(C)C)ccc3[nH]2)C1 [pinometostat]
Method in brief: as §1

[5] = compound: CC1=C(C(CC(=O)N1)C2=CC=C(C=C2)C(F)(F)F)C(=O)NC3=C(C=C4C(=C3)C=NN4)F
Method in brief: as §1

[6] = compound: CC1=C(C2=C(C=C1)C(=O)C3=CC=CC=C3N2CCCN)C
Method in brief: as §1

[7] = compound: CC1=C(C=C(C=C1)NC(=O)C2=CC(=CC=C2)C(C)(C)C#N)NC3=CC4=C(C=C3)N=CN(C4=O)C
Method in brief: as §1

[8] = compound: CC1=C(C=C(C=C1)NC(=O)C2=CC(=CC=C2)N(C)C)NC(=O)C3=CC=C(C=C3)O
Method in brief: as §1

[9] = compound: CC1=CC=C(C=C1)SC2=C3C=C(SC3=CN=C2)C(=O)N
Method in brief: as §1

[10] = compound: CC1=NC(=CC=C1)C2=C(N=C(N2)C(C)(C)C)C3=CC4=NC=CN=C4C=C3
Method in brief: as §1

Nexturastat A = compound: CCCCN(Cc1ccc(C(=O)NO)cc1)C(=O)Nc1ccccc1 [Nexturastat A]
Method in brief: as §1

vemurafenib = compound: CCCS(=O)(=O)Nc1ccc(F)c(C(=O)c2c[nH]c3ncc(-c4ccc(Cl)cc4)cc23)c1F [vemurafenib]
Method in brief: as §1

[11] = compound: CCCS(=O)(=O)Nc1ccc(F)c(C(=O)c2c[nH]c3ncc(Cl)cc23)c1F
Method in brief: as §1

[12] = compound: CCCc1cc(C)[nH]c(=O)c1CNC(=O)c1cc(-c2ccnc(N3CCN(C)CC3)c2)cc2c1cnn2C(C)C
Method in brief: as §1

givinostat = compound: CCN(CC)Cc1ccc2cc(COC(=O)Nc3ccc(C(=O)NO)cc3)ccc2c1 [givinostat]
Method in brief: as §1

barasertib = compound: CCN(CCCOc1ccc2c(Nc3cc(CC(=O)Nc4cccc(F)c4)[nH]n3)ncnc2c1)CCOP(=O)(O)O [barasertib]
Method in brief: as §1

Sequence of UniProt Q96IZ7 (Q96IZ7 whole entry, looked up): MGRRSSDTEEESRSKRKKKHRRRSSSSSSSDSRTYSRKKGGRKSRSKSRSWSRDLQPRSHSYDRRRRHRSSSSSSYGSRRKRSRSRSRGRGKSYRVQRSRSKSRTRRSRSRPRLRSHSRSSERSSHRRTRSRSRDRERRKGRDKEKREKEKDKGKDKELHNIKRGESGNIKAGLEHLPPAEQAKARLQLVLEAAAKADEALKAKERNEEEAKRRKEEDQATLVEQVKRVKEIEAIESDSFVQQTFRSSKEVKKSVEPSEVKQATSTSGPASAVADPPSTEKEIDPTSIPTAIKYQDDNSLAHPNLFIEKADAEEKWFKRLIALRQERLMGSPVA
Sequence of UniProt O00560 (O00560 whole entry, looked up): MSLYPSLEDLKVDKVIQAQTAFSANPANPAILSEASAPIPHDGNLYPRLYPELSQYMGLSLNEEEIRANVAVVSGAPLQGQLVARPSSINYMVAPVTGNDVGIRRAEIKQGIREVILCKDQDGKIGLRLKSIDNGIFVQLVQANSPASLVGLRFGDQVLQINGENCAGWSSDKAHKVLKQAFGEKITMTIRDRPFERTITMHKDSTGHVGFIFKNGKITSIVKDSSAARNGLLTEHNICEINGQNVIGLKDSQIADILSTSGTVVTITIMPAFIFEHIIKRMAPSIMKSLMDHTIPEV
Sequence of UniProt P27694 (P27694 whole entry, looked up): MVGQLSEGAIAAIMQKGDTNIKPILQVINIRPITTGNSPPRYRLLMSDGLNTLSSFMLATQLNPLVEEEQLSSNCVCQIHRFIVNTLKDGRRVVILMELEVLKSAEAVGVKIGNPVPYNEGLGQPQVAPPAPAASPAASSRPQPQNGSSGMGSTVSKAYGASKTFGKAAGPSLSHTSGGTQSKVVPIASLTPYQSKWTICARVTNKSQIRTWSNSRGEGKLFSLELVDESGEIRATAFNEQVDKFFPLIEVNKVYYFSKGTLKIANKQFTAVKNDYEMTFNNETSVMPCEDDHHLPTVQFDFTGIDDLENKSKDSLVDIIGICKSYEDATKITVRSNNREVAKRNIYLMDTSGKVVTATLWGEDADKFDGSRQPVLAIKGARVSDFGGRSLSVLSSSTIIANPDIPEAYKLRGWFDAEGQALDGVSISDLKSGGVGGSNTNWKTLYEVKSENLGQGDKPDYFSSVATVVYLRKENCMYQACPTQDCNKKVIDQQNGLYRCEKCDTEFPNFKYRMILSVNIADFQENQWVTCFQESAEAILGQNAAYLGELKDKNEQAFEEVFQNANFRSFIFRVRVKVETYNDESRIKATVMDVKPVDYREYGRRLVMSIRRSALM
Sequence of UniProt Q9UKL0 (Q9UKL0 whole entry, looked up): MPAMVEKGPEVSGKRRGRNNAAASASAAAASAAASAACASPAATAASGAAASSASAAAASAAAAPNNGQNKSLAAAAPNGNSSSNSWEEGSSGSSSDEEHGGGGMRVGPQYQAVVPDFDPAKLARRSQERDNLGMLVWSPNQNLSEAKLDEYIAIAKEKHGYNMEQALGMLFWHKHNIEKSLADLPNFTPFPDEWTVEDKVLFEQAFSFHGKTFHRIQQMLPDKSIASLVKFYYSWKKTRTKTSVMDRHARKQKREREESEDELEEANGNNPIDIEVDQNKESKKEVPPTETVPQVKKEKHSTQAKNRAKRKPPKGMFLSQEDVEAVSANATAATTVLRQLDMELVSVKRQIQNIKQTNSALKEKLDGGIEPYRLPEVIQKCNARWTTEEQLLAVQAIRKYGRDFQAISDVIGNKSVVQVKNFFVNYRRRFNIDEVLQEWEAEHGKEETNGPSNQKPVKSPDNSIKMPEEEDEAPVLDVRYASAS
Sequence of UniProt Q99719 (Q99719 whole entry, looked up): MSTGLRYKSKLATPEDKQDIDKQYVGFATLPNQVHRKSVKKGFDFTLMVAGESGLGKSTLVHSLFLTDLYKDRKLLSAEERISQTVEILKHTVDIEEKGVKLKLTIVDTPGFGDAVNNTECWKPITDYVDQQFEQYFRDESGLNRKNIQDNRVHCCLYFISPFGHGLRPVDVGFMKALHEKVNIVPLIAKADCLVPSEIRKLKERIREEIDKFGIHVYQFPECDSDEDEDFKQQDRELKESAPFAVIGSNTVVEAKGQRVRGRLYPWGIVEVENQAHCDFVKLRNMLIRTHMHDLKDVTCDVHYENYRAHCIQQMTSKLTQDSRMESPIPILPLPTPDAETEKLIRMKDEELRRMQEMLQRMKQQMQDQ
Sequence of UniProt O75116 (O75116 whole entry, looked up): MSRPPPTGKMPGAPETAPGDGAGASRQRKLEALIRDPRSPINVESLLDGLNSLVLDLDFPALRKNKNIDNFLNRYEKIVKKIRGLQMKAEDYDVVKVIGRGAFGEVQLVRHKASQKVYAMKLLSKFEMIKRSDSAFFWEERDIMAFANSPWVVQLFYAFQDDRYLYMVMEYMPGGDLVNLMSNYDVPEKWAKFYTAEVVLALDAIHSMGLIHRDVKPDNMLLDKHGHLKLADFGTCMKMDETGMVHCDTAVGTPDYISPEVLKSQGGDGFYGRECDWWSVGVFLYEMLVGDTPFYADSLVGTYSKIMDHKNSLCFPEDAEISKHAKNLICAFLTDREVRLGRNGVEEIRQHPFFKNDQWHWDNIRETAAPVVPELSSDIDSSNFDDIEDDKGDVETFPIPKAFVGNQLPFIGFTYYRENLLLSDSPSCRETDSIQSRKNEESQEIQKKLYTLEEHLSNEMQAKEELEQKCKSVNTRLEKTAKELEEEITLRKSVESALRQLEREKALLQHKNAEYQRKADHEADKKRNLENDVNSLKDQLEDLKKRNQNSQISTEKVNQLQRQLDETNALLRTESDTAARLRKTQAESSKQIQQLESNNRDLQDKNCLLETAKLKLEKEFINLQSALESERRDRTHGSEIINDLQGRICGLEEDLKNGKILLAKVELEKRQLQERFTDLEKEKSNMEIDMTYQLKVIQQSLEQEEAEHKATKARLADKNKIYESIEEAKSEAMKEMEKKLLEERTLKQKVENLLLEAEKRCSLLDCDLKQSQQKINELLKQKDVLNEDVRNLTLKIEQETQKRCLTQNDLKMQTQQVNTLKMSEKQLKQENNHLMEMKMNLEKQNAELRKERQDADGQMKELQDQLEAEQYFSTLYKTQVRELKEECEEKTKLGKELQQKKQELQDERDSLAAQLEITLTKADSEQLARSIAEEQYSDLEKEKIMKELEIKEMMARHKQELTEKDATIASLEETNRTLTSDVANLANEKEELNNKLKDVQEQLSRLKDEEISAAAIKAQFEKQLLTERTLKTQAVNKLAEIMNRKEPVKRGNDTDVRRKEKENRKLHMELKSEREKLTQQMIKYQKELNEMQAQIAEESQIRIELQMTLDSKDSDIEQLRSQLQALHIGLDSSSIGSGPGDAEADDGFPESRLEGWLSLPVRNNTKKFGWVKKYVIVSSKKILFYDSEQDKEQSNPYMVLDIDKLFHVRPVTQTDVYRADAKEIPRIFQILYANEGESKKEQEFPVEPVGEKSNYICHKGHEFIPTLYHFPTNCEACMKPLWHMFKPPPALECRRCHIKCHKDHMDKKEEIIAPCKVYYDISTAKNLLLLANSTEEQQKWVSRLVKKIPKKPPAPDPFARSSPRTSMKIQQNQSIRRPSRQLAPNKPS
Sequence of UniProt Q5VTB9 (Q5VTB9 whole entry, looked up): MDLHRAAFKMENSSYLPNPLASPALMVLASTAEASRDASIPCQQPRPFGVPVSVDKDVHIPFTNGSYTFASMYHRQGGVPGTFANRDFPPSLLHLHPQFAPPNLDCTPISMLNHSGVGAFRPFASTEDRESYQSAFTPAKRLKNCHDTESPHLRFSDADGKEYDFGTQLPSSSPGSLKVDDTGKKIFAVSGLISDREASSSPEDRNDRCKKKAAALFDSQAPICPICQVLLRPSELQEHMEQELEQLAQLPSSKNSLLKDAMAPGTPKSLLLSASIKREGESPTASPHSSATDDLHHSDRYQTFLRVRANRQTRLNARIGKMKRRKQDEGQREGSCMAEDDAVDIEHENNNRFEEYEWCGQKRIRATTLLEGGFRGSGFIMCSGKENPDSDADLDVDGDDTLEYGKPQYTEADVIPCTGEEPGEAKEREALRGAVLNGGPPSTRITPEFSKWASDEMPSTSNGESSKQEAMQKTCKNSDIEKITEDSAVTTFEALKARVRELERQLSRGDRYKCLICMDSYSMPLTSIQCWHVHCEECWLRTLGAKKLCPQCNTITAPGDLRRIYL
Sequence of UniProt Q9NPQ8 (Q9NPQ8 whole entry, looked up): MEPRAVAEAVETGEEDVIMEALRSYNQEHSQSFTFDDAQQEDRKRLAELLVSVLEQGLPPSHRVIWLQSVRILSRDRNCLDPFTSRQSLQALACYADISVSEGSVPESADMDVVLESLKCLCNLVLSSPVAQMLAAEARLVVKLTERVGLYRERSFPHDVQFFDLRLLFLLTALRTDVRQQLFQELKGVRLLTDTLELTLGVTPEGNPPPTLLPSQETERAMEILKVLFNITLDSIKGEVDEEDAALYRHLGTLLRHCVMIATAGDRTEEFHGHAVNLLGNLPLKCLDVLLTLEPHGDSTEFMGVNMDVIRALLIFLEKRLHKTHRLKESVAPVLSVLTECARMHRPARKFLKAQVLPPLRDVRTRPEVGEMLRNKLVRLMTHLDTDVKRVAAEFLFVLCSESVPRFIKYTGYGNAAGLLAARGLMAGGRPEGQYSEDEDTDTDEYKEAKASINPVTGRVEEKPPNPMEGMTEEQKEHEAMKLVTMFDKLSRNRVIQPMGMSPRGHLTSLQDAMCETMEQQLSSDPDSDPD
Sequence of UniProt P11233 (P11233 whole entry, looked up): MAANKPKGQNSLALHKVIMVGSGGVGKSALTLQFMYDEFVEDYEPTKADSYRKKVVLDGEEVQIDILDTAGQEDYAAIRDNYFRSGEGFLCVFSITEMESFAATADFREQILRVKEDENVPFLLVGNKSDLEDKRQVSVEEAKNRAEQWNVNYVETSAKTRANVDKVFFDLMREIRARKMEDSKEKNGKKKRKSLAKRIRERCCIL

Row | Target | log2 fold change (IRAK-1-4 Inhibitor I) | log2 fold change (ibrutinib) | log2 fold change [1] | log2 fold change (ralimetinib) | log2 fold change [2] | log2 fold change [3] | log2 fold change [4] | log2 fold change (pinometostat) | log2 fold change [5] | log2 fold change [6] | log2 fold change [7] | log2 fold change [8] | log2 fold change [9] | log2 fold change [10] | log2 fold change (Nexturastat A) | log2 fold change (vemurafenib) | log2 fold change [11] | log2 fold change [12] | log2 fold change (givinostat) | log2 fold change (barasertib)
1 | RNF220 (UniProt Q5VTB9) | 0.017 | -0.032 | -0.02 | -0.045 | 0.021 | -0.011 | -0.046 | -0.076 | -0.023 | 0.004 | -0.01 | -0.086 | 0.008 | 0.047 | 0.008 | -0.001 | -0.001 | -0.023 | 0.038 | 0.016
2 | RBM8A (UniProt Q9Y5S9) | -0.027 | -0.017 | 0.127 | -0.015 | -0.002 | 0.128 | 0.024 | -0.015 | -0.029 | 0.027 | -0.025 | -0.024 | -0.02 | 0.075 | -0.069 | 0.024 | -0.001 | 0.04 | -0.032 | 0.043
3 | RPA1 (UniProt P27694) | -0.026 | -0.022 | -0.03 | -0.008 | -0.053 | -0.019 | -0.027 | -0.021 | -0.007 | 0.202 | 0.028 | -0.047 | -0.002 | 0.05 | 0.044 | 0.039 | 0.125 | 0.104 | 0.069 | 0.068
4 | SDCBP (UniProt O00560) | 0.021 | 0.139 | -0.02 | -0.036 | -0.064 | -0.671 (active) | 0.181 | 0.057 | 0.073 | -0.007 | 0.007 | 0.021 | 0.009 | 0.025 | 0.001 | 0.051 | 0.041 | -0.176 | -0.027 | -0.039
5 | SEPTIN5 (UniProt Q99719) | 0.014 | -0.013 | -0.031 | -0.084 | -0.03 | 0.034 | -0.051 | -0.041 | -0.005 | 0.011 | 0.026 | 0 | 0.007 | 0.003 | -0.06 | -0.015 | -0.015 | 0.104 | -0.006 | -0.013
6 | RALA (UniProt P11233) | -0.005 | 0.038 | 0.018 | -0.113 | 0.096 | 0.103 | -0.033 | -0.123 | -0.024 | 0.054 | -0.007 | -0.006 | 0.02 | 0.132 | 0.021 | -0.031 | 0.05 | 0.019 | -0.002 | -0.001
7 | SLC12A9 (UniProt Q9BXP2) | 0.112 | -0.001 | 0.016 | -0.106 | -0.012 | -0.165 | 0.033 | -0.018 | 0.028 | 0.056 | -0.007 | 0.056 | -0.04 | 0.005 | -0.008 | 0.017 | -0.012 | -0.059 | -0.014 | 0.083
8 | RPS3 (UniProt P23396) | -0.091 | 0.02 | 0.051 | 0.034 | 0.005 | -0.096 | 0.016 | 0.128 | 0.031 | -0.497 (active) | 0.011 | 0.003 | -0.077 | -0.042 | 0.069 | -0.086 | -0.102 | 0.041 | 0.007 | -0.088
9 | RSRC1 (UniProt Q96IZ7) | -0.062 | 0.034 | -0.178 | -0.01 | 0.056 | -0.071 | 0.009 | -0.017 | -0.012 | 0.047 | 0.041 | 0.013 | 0.006 | 0.056 | 0.02 | -0.046 | 0.004 | -0.026 | 0.019 | -0.031
10 | RPS19 (UniProt P39019) | -0.085 | 0.052 | 0.05 | 0.064 | 0.03 | -0.025 | 0.039 | 0.084 | 0.026 | -0.523 (active) | 0.008 | 0.007 | -0.054 | -0.009 | 0.121 | -0.07 | -0.066 | -0.039 | 0.013 | -0.083
11 | ROCK2 (UniProt O75116) | -0.037 | -0.052 | -0.137 | 0.032 | -0.049 | -0.138 | 0.034 | 0.021 | 0.29 (active) | 0 | 0.009 | -0.044 | -0.037 | 0.02 | -0.004 | 0.034 | -0.005 | -0.06 | 0.055 | 0.027
12 | RIC8A isoform 3 (UniProt Q9NPQ8) | -0.073 | -0.051 | -0.193 | 0.06 | -0.052 | -0.354 | 0.066 | 0.166 | -0.005 | -0.132 | 0.074 | -0.051 | 0.024 | 0.023 | 0.198 | 0.028 | 0.085 | 0.111 | 0.028 | 0.073
13 | RCOR1 (UniProt Q9UKL0) | -0.037 | -0.036 | -0.14 | 0.002 | -0.08 | 0.002 | -0.034 | 0.026 | 0.025 | 0.021 | -0.061 | -0.089 | 0.037 | 0.021 | 0.054 | 0.016 | 0.029 | -0.032 | 0.114 | 0.01
